Results as given in the supplement of paper PMC6555819.

Assays:
Assay in all cases: PBM binding z-score (relative to random genomic background probes); higher = stronger binding; sequences stand for … in GC…GCGATTGACAGCGTAGAATGAAGG
[1] = system: RARb homodimer (NR concentration 270 nM)
Procedure, shortened: (§1)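 Random background probes are the reference for binding z-scores. These scores derive from regression-normalized fluorescence on custom Agilent 4×180K protein-binding microarrays incubated 1 h with ligand-free nuclear receptor dimers. Binding was detected with antibodies against each partner (one per run).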

[2] = system: RARg:RXRa (NR concentration 270 nM, RXRa partner concentration 90 nM)
Procedure, shortened: as §1

[3] = system: RARg homodimer (NR concentration 270 nM)
Procedure, shortened: as §1

[4] = system: RXRa DBDmut IVT, anti-RXR (DBD mutation: RXRa K156A/R161A, NR concentration 90 nM)
Procedure, shortened: as §1

[5] = system: RXRa homodimer (NR concentration 180 nM)
Procedure, shortened: as §1

[6] = system: THRa:RXRa (NR concentration 90 nM, RXRa partner concentration 90 nM)
Procedure, shortened: as §1

[7] = system: THRa homodimer (NR concentration 90 nM)
Procedure, shortened: as §1

[8] = system: VDR homodimer (NR concentration 270 nM)
Procedure, shortened: as §1

Sequence | PBM binding z-score [1] | PBM binding z-score [2] | PBM binding z-score [3] | PBM binding z-score [4] | PBM binding z-score [5] | PBM binding z-score [6] | PBM binding z-score [7] | PBM binding z-score [8]
ATATGTAGGTTACATCCGGATCATTCAGGCTATG | 0.614 | 1.02 | 1.25 | 0.718 | 1.24 | 1.3 | 0.394 | 0.331
CCTCGGAGGACAGAAGCTCAGAGCTGTCCGCTTT | -0.763 | -0.638 | -0.103 | -0.29 | -0.985 | -0.606 | -1.12 | -0.819
CCGGCTGGGGCAGAAAGGTTACCATACCATCCGG | 2.18 | 1.68 | 1.35 | -1.28 | 1.74 | 0.969 | -0.459 | -0.229
GCAGACAGGTCAAACGCAGGTAACTCAGGGTGGC | 2.7 | 5.58 | 4.53 | 2.16 | 4.65 | 3.23 | -0.195 | 0.795
ATCTCTAGGTAAGACTCAGTTCAGTGATGAACGC | 0.637 | 0.588 | 0.547 | 0.656 | 0.315 | 0.739 | 0.755 | 1.4
GGAACTAGGGCAAGTTGATAGCAGAGTTTGATGG | 1.11 | 0.675 | 1.21 | 1.07 | 0.0337 | 0.0165 | -0.214 | 0.251
CTCGAAAGGTCGGCTGAGGTGAGTATACGGATAA | 2.61 | 3.82 | 3.8 | 0.843 | 3.44 | 5.13 | 1.12 | 0.549
CATACAGGGTGAGCTAGGCCAGAGTAGGGACGGC | 0.342 | 0.54 | 0.662 | -1.01 | 0.302 | 0.989 | 0.182 | -0.497
GTTATTAGTTGAAAGGGCAACCGAATGATTCTCG | 2.41 | 1.75 | 1.95 | 1.16 | 1.64 | 1.18 | 0.669 | 1.55
AGTCAAAGTTCACTAGGTAACTTAAGATTCAGCT | 3.53 | 4.86 | 5.58 | 4.13 | 3.94 | 2.03 | 0.269 | 3.85
CCTACTGGGCCACGAAAGGTCATTGTTTCAGTGA | 4.64 | 4.55 | 4.31 | 0.971 | 5.09 | 3.94 | 0.739 | 2.75
CCTACTGGGCCATCAGGTCAGTGATATCAACGTT | 2.46 | 1.18 | 1.57 | -0.413 | 0.552 | 2.19 | 1.78 | 0.319
AGAAGGAGGGCAATGAGTTGATAGCACGGGTGGC | 1.51 | 0.896 | 1.46 | 0.955 | 0.646 | 0.385 | 0.339 | 2.51
ACTAGTTGGTCAGCTGAGGTCACGCACAATTCGG | 4.79 | 4.85 | 4.8 | 1.32 | 4.79 | 5.26 | 5.78 | 3.51
AGAATGAGGTTAGTAAGATCAGGGAATTGCGGTC | 0.918 | 0.607 | 0.689 | 0.175 | 0.741 | 1.33 | 0.245 | 0.435
CCAGACAGGTGAAAGGTAATTCAGTCTGGTACGC | 0.45 | 1.04 | 0.643 | -0.17 | 1.68 | 0.696 | -0.243 | -0.314
ATCTCTAGGTAAAGCTCAGTGAAAGATCGATAGA | -0.225 | 0.103 | 0.259 | -0.165 | -0.128 | 0.19 | -0.0384 | -0.271
ATACCAAGGTGATCGTGAGGTAGTTGATACTAAC | 0.262 | 0.422 | 0.424 | -0.401 | 0.329 | 1.5 | 0.542 | 0.0713
TCATATAGGTAATACAGGTCAAAGTCGGCATCTA | 3.29 | 2.91 | 2.37 | 2.04 | 3.63 | 2.71 | 1.24 | 2.13

Sequence | PBM binding z-score [1] | PBM binding z-score [2] | PBM binding z-score [3] | PBM binding z-score [4] | PBM binding z-score [5] | PBM binding z-score [6] | PBM binding z-score [7] | PBM binding z-score [8]
ATCTCTAGGTAAAGATAGTTCAGTGTATGCAAAT | 1.22 | 0.725 | 0.952 | 0.412 | 0.465 | 1.05 | 0.467 | 0.96
TCCAGTAGGTTACCAATGGGGCATTCAGCTTTCT | 0.751 | 1.45 | 0.608 | 0.663 | 0.815 | 0.145 | -0.653 | -0.528
ACTATTAGTTGACGTAGGGCAACCGATACGACGC | 0.993 | 0.445 | 0.82 | 0.582 | 0.328 | 0.925 | -0.0539 | 0.159
GGAACGAGGGCATTGGAGTTGATAGCATGGCGAT | 1.04 | 1.13 | 1.42 | 2.75 | 0.72 | 1.9 | -0.24 | 2.58
CAGCCTAGGTCAGGACCAGTATAGGAGGAACGTT | 1.97 | 2.81 | 3.89 | -0.0885 | 1.7 | 1.94 | 0.463 | -0.0387
GCTCGAAGGACAAGGTCAGAGCTTTGTCCGTAGA | 3.06 | 3.15 | 3.49 | 0.0106 | 2.51 | 2.65 | 0.93 | 0.387
ACTAGCAGGCCACGTTTGGGTCACTCAAACAAAG | 1.91 | 2.05 | 1.58 | -0.109 | 0.813 | 2.64 | 1.28 | -0.0731
TCTAGCAGGCCAGAGGGTCAATCAAGAGGTACGG | 2.63 | 2.97 | 2.14 | -0.246 | 2.87 | 1.62 | -0.729 | 0.802
AGAACGAGAGCAATGAGTTGATAGCACGGGTGGC | -0.971 | -0.154 | -0.0386 | -0.0984 | 0.0785 | -0.86 | -1.05 | 0.253
ATCTCCAGGTAACAAGTTCAGTGAAAGAGAGGAC | 2.16 | 1.92 | 1.39 | 0.944 | 1.12 | 1.96 | 1.49 | 3.33
AGACCAAGGTGATCGTGAGGTCGTTGATACTAAC | 1.51 | 1.99 | 0.635 | 0.408 | 1.37 | 3.4 | 2.04 | 2.56
AGAACCAGGGCACGCTGAGTTGATAGCAGAGTAG | 0.548 | 0.797 | 1.19 | -0.0403 | 0.657 | 0.883 | -0.00671 | 0.466
CCTGCTAGGTCATGGTCAGCTGATCTACAGTATG | 3.13 | 3.97 | 4.53 | 1.96 | 3.2 | 3.17 | 1.23 | 0.608
CCTACTGGGCCCAGGTCATTGATCAGTCAAAGCA | 2.14 | 2.06 | 1.28 | -0.46 | 1.47 | 2.93 | 2.15 | 1.25
AGAATGAGGTTATAGGTAGATCAGGGAAGAAAGT | 1.39 | 1.63 | 1.08 | 1.35 | 2.15 | 2.45 | 1.42 | 1.24
TCTTGTTGATCAAGCAGGTTAAGAAAGCCTGAGT | 0.418 | -0.0831 | -0.348 | 0.561 | 0.248 | 0.444 | -0.1 | 0.0832
TCTTGTAGATCAATAGAGGTTATGAAAGTGCGCT | 1 | 1.01 | 0.611 | 1.05 | 1.55 | 2.33 | -0.187 | 0.0483
TCAGACAGGTTAAGGTAACTCAGGTACGCAGTCG | 1.33 | 1.22 | 1.08 | 1.43 | 1.57 | 3.11 | 2.5 | 0.557
TCTAGTTGGTCAAAGGTCCCACACTCGAAATGCG | 1.47 | 1.55 | 1.05 | 1.26 | 1.75 | 0.71 | 0.58 | 0.39

Sequence | PBM binding z-score [1] | PBM binding z-score [2] | PBM binding z-score [3] | PBM binding z-score [4] | PBM binding z-score [5] | PBM binding z-score [6] | PBM binding z-score [7] | PBM binding z-score [8]
TCTTGTAGATCAAGCAGGTTAAGAATGCCTGAGT | 0.163 | -0.103 | -0.0252 | 0.563 | 0.24 | 0.276 | -0.376 | 0.0352
TCATATAGGTAAAAGCTAGGTGAAAGTCCGATCT | 0.265 | 0.433 | 0.218 | 1.44 | 0.939 | 1.3 | 0.0247 | -0.0504
ATCCCTAGGTAAGACTCAGTTCAGTGAAGAACGC | 0.754 | -0.0118 | -0.0617 | 0.567 | 0.0289 | 0.832 | 1 | 1.07
TCTTGTTGATCAATAGAGGTTAAGAAAGTGCGCT | 1.09 | 0.58 | 0.28 | 0.766 | 1.48 | 1.58 | -0.22 | 0.411
TCATATAGGTATAAGGTGAAAGTCGGTGTGGTAA | 1.17 | 0.768 | 0.521 | 1.77 | 1.35 | 2.68 | 2.4 | 0.494
GCTTGTAGATCAAGGTCAAGAAAGACTAAGCTAA | 3.18 | 3.61 | 3.42 | 1.03 | 3.6 | 3.36 | 1.74 | 1.37
GCTAACGGGTCAAAGGTTATAGCATGAATAGAAT | 3.09 | 6.57 | 4.55 | 1.87 | 8.85 | 3.65 | -0.286 | 1.33
ATCTCTAGCTAAAGTTCAGTGAAAGATCGATAGA | 2.45 | 1.76 | 2.45 | 0.982 | 1.11 | 0.511 | -0.124 | 1.9
CCAGTCAGGTGAGAAGGTAACTCAGCCTCGATTA | 0.469 | 0.276 | 0.321 | -0.0426 | 0.153 | 1.11 | 0.512 | -0.271
CCTAGCAGGCCAATCTGGGCCACTCAAGGCTTGA | -0.384 | -0.481 | -0.168 | -0.177 | -0.923 | 1.24 | -0.893 | -1.12
CAGCCTTGGTCAGGGCCAGTATAGGAGGAACGTT | 0.149 | -0.144 | 0.23 | -1.06 | -0.491 | -0.654 | -0.63 | -0.985
TGAATGAGGCTAAAGATCAGGGAACGTGGCGTCG | -0.821 | -0.0145 | 0.0972 | -0.642 | 0.184 | 0.0902 | -1.04 | -0.642
CAAACTAGGTCAAGGTGAAAGTCGGTTTGTGCCA | 3.45 | 3.81 | 4.95 | 1.61 | 2.82 | 3.49 | 2.52 | 0.978
CGCCCAAGGTCAGAGAGGTCAGTGAATGCCGAGT | 5.43 | 6.31 | 6.93 | 3 | 5.42 | 4.15 | 2.33 | 5.31
TCTTGTAGGTCAACAGGAGGTTAAGAAAGATCGA | 3.98 | 6.27 | 5.18 | 1.42 | 4.53 | 3.41 | 0.603 | 0.658
TCTTGTAGATCAATAGAGGTTACGAAAGTGCGCT | 1.7 | 1.05 | 0.657 | 0.65 | 1.54 | 2.75 | 0.12 | 0.507
CCGAGTAAGTTATGGGGCATTCAGGCAACGGTGA | 0.181 | -0.241 | -0.0978 | 0.0937 | -0.299 | 0.0579 | -0.117 | -0.0157
ACTCGGCGGACAAAGGTCAGAGCTACGCCAGTGA | 4.19 | 5.15 | 4.72 | 0.437 | 4.46 | 2.39 | 0.00347 | 0.793
